Records with an inconclusive call do not appear. A call without a number means that no potency is given here. The source made the active and inactive calls. Unless noted, calls come from the whole dose curve; as a rule, active = well fitted curve in the direction sought with a large enough effect; inconclusive = small, poorly fitted or top-dose-only effect, or another doubt; inactive = no such curve, though single readings can be large; an effect the other way counts as inactive or inconclusive.

Sequence of 3',5'-cyclic-AMP phosphodiesterase 4B (Homo sapiens) (Q07343 whole entry, looked up): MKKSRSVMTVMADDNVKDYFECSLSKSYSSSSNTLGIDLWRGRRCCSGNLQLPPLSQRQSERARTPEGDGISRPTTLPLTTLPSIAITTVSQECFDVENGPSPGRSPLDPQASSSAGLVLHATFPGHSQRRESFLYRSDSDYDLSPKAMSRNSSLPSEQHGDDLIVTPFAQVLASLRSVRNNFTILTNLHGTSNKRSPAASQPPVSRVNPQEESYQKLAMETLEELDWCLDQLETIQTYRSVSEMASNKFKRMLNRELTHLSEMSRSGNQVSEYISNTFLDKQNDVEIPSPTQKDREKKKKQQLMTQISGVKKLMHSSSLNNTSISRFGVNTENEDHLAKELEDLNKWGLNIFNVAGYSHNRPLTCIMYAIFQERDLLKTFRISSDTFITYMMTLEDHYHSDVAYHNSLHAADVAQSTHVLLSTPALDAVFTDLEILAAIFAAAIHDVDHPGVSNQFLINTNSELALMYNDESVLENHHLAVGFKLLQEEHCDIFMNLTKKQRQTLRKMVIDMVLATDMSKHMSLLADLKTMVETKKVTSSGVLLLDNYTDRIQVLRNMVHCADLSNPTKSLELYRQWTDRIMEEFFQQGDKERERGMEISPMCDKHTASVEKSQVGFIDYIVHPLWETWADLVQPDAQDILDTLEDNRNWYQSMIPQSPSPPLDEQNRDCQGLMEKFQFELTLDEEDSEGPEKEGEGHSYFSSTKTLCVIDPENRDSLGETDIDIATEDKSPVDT
Sequence of Cytochrome P450 3A4 (Homo sapiens) (P08684 whole entry, looked up): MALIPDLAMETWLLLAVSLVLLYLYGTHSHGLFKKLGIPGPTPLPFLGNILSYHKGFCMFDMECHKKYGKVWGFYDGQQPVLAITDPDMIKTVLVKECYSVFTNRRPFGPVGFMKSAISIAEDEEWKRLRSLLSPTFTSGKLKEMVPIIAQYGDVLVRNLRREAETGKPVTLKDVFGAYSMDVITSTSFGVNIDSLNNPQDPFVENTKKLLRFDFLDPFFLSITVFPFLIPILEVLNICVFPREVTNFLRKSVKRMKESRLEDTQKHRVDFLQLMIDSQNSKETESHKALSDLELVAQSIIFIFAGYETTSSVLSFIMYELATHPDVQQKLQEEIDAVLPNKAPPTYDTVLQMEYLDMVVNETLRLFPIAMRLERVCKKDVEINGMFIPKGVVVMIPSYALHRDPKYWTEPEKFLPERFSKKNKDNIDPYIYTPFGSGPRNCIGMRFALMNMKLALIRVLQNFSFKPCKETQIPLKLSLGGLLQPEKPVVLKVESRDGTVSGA
Sequence of Cytochrome P450 2C9 (Homo sapiens) (P11712 whole entry, looked up): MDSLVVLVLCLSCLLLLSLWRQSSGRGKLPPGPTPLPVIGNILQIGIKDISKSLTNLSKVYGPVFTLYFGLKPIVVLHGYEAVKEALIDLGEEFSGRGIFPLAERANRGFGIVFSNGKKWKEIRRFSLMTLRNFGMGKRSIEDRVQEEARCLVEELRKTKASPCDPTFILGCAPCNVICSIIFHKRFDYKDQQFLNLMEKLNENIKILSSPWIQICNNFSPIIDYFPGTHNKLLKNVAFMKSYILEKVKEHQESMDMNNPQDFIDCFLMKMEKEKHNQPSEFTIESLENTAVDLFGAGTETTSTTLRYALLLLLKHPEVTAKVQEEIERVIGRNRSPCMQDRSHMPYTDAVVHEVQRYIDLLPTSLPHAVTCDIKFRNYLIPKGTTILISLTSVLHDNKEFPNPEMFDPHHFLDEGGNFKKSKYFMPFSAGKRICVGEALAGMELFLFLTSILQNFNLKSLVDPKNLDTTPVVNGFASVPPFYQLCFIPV

The first assay addresses 3',5'-cyclic-AMP phosphodiesterase 4B (Homo sapiens) (UniProt Q07343). Briefly: qHTS Assay for Inhibitors of PDE-IV (AID 607; active = well fitted activation curve with a large enough effect in the main read-out, with a control signal flat, not every such curve was filed as active; note: potency is the fitted concentration of half-maximal effect). The following applies: HEK293 ACTOne CNG channel cells, membrane potential fluorescence; series mostly up to 22.9 µM. In a few lines:
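The readout is membrane depolarisation from a cAMP-sensing CNG channel, detected with a potential dye at ex 535/em 590. Cells were HEK293-derived (endogenous PDE-IV) at 1000 cells/well, titrated up to 22.9 uM final.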
(qHTS replaces the single test concentration by a dilution series.)
For the compound `Cc1cccc(CNc2ncncc2-c2ccccc2CN(C)C)c1`, the Potency result is “inactive”.
Same read-out and setting: the same measure for `COc1ccc(Oc2ncc3nc(-c4cc(F)cc(F)c4)c(=O)n(C4CC4)c3n2)cc1`: “inactive”; for `O=c1c(-c2ccccc2)nc2cnc(Oc3ccccc3)nc2n1C[C@H]1CCCO1`: “inactive”; for `COc1ccccc1-c1nccc(N2CCN(C)CC2)n1`: “inactive”.
In the case of `COc1cccc(-c2cncnc2NCCN2CCOCC2)c1`, the Potency entry is “inactive”.
The same measure, in the same setting: for `CCNc1ncc2ncc(=O)n(Cc3ccc(F)cc3)c2n1` the value was “inactive”; for `COc1cccc(Cn2c(=O)cnc3cnc(Nc4cccc(OC)c4)nc32)c1`, “inactive”.
With `COc1cccc(-c2ccc3ncnc(NCc4cnc(C)cn4)c3c2)c1`, the Potency result is “inactive”.
Still for that read-out and setting: for `Cn1c(=O)c(-c2ccccc2)nc2cnc(N3CCOCC3)nc21` the value was “inactive”; for `CN1CCN(c2ncc3nc(-c4cn(C)c5ccccc45)c(=O)n(C[C@H]4CCCO4)c3n2)CC1`, “inactive”; for `COc1ccc2[nH]cc(CCNc3ncnc4ccc(-c5ccoc5)cc34)c2c1`, “inactive”.
Still for that read-out and setting: for `O=c1c(-c2cccc(F)c2)nc2cncnc2n1Cc1ccc(F)cc1` the value was “inactive”; for `COCCn1c(=O)c(-c2cccs2)nc2cnc(Oc3ccccc3)nc21`, “inactive”.
The same measure, in the same setting: for `CN(C)c1ncnc2ccc(-c3cccc(NS(C)(=O)=O)c3)cc12` the value was “inactive”.
`COc1ccc(Oc2ncc3nc(-c4ccc(F)cc4)c(=O)n(C[C@H]4CCCO4)c3n2)cc1`: the Potency result was “inactive”.
On the same count and under the same terms, for `COc1ccc(CNc2cc(-c3cccc(NS(C)(=O)=O)c3)ncn2)c(OC)c1` the value was “inactive”; for `COCCn1c(=O)c(-c2cc(F)cc(F)c2)nc2cnc(N3CCN(C)CC3)nc21`, “inactive”; for `O=c1c(CCc2ccccc2)nc2cnc(N3CCNCC3)nc2n1Cc1cccs1`, “inactive”.
For the compound `N#CCCn1c(=O)c(-c2cccc(C#N)c2)nc2cnc(Oc3cccc(Cl)c3)nc21`, the Potency result was “inactive”.
The same measure, in the same setting: for `Cn1cc(-c2nc3cnc(N4CCNCC4)nc3n(C3CC3)c2=O)c2ccccc21` the value was “inactive”; for `COc1ccccc1-c1ccc2ncnc(N3CCNCC3)c2c1`, “inactive”.
Same read-out and setting: the same measure for `COCCn1c(=O)c(-c2ccccc2)nc2cnc(Oc3cccc(Cl)c3)nc21`: “inactive”.
Still for that read-out and setting: for `COc1ccc(-n2c(=O)c(CCc3ccccc3)nc3cnc(OC)nc32)cc1` the value was 2000 nM (active).
As for `COc1ccc(Oc2ncc3nc(-c4cccc(C#N)c4)c(=O)n(Cc4cccc(OC)c4)c3n2)cc1`, the Potency result is “inactive”.
For the compound `N#Cc1cccc(-c2nc(NCCN3CCOCC3)c3ccccc3n2)c1`, the Potency entry is “inactive”.

For the next assay, the target named is Cytochrome P450 2C9 (Homo sapiens) (UniProt P11712). Briefly: qHTS Assay for Inhibitors and Substrates of Cytochrome P450 2C9 (AID 883). Note: nearly all actives have a fitted effect of over 60% in size. Note: potency is the fitted concentration of half-maximal effect. Conditions: recombinant CYP2C9, luciferin-H luminescence, 60 min; series mostly up to 57.1 µM. The method, boiled down:
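Turnover of Luciferin-H (100uM, KM) by 10nM human CYP2C9 was measured over 60 min at 37C with NADPH regeneration; inhibitors and some substrates reduce luminescence. Data normalized to sulphaphenazole 57uM.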
Turning to `COc1cccc(Cn2c(=O)cnc3cnc(Nc4cccc(OC)c4)nc32)c1`, the Potency was 2000 nM (active).
On the same count and under the same terms, the same measure for `CN1CCN(c2ncc3nc(-c4cn(C)c5ccccc45)c(=O)n(C[C@H]4CCCO4)c3n2)CC1`: “inactive”; for `COCCn1c(=O)c(-c2cccs2)nc2cnc(Oc3ccccc3)nc21`: 3980 nM (active).
For the compound `COc1ccc(CNc2cc(-c3cccc(NS(C)(=O)=O)c3)ncn2)c(OC)c1`, the activity change, negative = inhibition was 30.9% [at 2.29 µM] (inactive).
On to `Cn1cc(-c2nc3cnc(N4CCNCC4)nc3n(C3CC3)c2=O)c2ccccc21`, for which the Potency was 3980 nM (active).
Still for that read-out and setting: for `COCCn1c(=O)c(-c2ccccc2)nc2cnc(Oc3cccc(Cl)c3)nc21` the value was 501 nM (active).

The target in the next assay is Cytochrome P450 3A4 (Homo sapiens) (UniProt P08684). Briefly: qHTS Assay for Inhibitors and Substrates of Cytochrome P450 3A4 (AID 884). Note: nearly all actives have a fitted effect of over 50% in size. Note: potency is the fitted concentration of half-maximal effect. Conditions: recombinant CYP3A4, Luciferin-PPXE luminescence; series mostly up to 57.1 µM. In a few lines:
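20 nM human CYP3A4 with 25 uM Luciferin-PPXE (at KM) in 200 mM KPO4, preincubated 10 min with compound; NADPH regeneration started a 60 min RT reaction. Luciferin detected by luminescence, normalized to 57 uM ketoconazole as full inhibition.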
For the compound `COc1cccc(Cn2c(=O)cnc3cnc(Nc4cccc(OC)c4)nc32)c1`, the Potency is 2000 nM (active).
The same measure, in the same setting: for `COc1cccc(-c2ccc3ncnc(NCc4cnc(C)cn4)c3c2)c1` the value was 7940 nM (active); for `Cn1c(=O)c(-c2ccccc2)nc2cnc(N3CCOCC3)nc21`, “inactive”; for `COc1cccc(-c2nc(NC3CC3)c3ccccc3n2)c1`, 1260 nM (active).
The same measure, in the same setting: the same measure for `COc1ccc2[nH]cc(CCNc3ncnc4ccc(-c5ccoc5)cc34)c2c1`: 3980 nM (active); for `COc1ccccc1CNc1ncnc2ccc(-c3cccc(NS(C)(=O)=O)c3)cc12`: 3160 nM (active); for `COc1ccc(CNc2ncncc2-c2ccccc2OC)c(OC)c1`: 316 nM (active).
On the same count and under the same terms, the same measure for `CN(C)c1ncc2nc(CCc3ccccc3)c(=O)n(CCc3ccccc3)c2n1`: 6310 nM (active); for `COc1ccc(Oc2ncc3nc(-c4cccc(C#N)c4)c(=O)n(Cc4cccc(OC)c4)c3n2)cc1`: 2000 nM (active).

For a further assay the target is unchanged. Briefly: qHTS Assay for Activators of Cytochrome P450 3A4 (AID 885). Note: nearly all actives have a fitted effect of over 65% in size. Conditions: recombinant CYP3A4, Luciferin-PPXE luminescence, 60 min; series mostly up to 57.1 µM. In a few lines:
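Steps: enzyme/substrate mix dispensed; compound added, 10 min RT; NADPH regeneration solution added, 60 min RT; luciferin detection buffer stops reaction; 20 min later luminescence measured.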
For the compound `Cc1nc2cnc(N3CCN(C)CC3)nc2n(CCc2ccccc2)c1=O`, the outcome was inactive.
On the same count and under the same terms, the same measure for `COc1cccc(-c2cncnc2NCCN2CCOCC2)c1`: “inactive”; for `O=c1c(CCc2ccccc2)nc2cnc(Oc3ccccc3)nc2n1C1CC1`: “inactive”; for `CCNc1ncc2ncc(=O)n(Cc3ccc(F)cc3)c2n1`: “inactive”.
For the compound `COc1cccc(Cn2c(=O)cnc3cnc(Nc4cccc(OC)c4)nc32)c1`, the outcome was inactive.
Still for that read-out and setting: for `COc1cccc(-c2ccc3ncnc(NCc4cnc(C)cn4)c3c2)c1` the value was “inactive”; for `COc1cccc(-c2nc(NC3CC3)c3ccccc3n2)c1`, “inactive”; for `COc1ccc2[nH]cc(CCNc3ncnc4ccc(-c5ccoc5)cc34)c2c1`, “inactive”.
Still for that read-out and setting: the same measure for `COc1ccccc1CNc1ncnc2ccc(-c3cccc(NS(C)(=O)=O)c3)cc12`: “inactive”; for `COc1ccc(CNc2ncncc2-c2ccccc2OC)c(OC)c1`: “inactive”; for `COCCn1c(=O)c(-c2cccs2)nc2cnc(Oc3ccccc3)nc21`: “inactive”.
On to `CN(C)c1ncc2nc(CCc3ccccc3)c(=O)n(CCC#N)c2n1`, for which the result was inactive.
On the same count and under the same terms, for `CN(C)c1ncc2nc(CCc3ccccc3)c(=O)n(CCc3ccccc3)c2n1` the value was “inactive”; for `COc1ccc(CNc2cc(-c3cccc(NS(C)(=O)=O)c3)ncn2)c(OC)c1`, “inactive”; for `CCNc1ncc2nc(CCc3ccccc3)c(=O)n(Cc3cccc(OC)c3)c2n1`, “inactive”.
On the same count and under the same terms, the same measure for `CN(Cc1ccco1)c1nc(-c2ccccc2C(F)(F)F)nc2ccccc12`: “inactive”.
For the compound `Cn1cc(-c2nc3cnc(N4CCNCC4)nc3n(C3CC3)c2=O)c2ccccc21`, the outcome was inactive.
The same measure, in the same setting: for `COCCn1c(=O)c(-c2ccccc2)nc2cnc(Oc3cccc(Cl)c3)nc21` the value was “inactive”; for `Clc1ccccc1-c1nc(-n2ccnc2)c2ccccc2n1`, “inactive”; for `COc1ccc(-n2c(=O)c(CCc3ccccc3)nc3cnc(OC)nc32)cc1`, “inactive”.
Same read-out and setting: the same measure for `COc1ccc(Oc2ncc3nc(-c4cccc(C#N)c4)c(=O)n(Cc4cccc(OC)c4)c3n2)cc1`: “inactive”; for `N#Cc1cccc(-c2nc(NCCN3CCOCC3)c3ccccc3n2)c1`: “inactive”.

Source of the values: PubChem BioAssay (NCATS).
